NLRP3 yeast inh: blocks the NALP3 inflammasome reconstituted in yeast; actives 0.39% (n = 330,000); inhibition, % at 10 µM; AID 2825; Yeast reconstituted NLRP3/ASC/caspase-1, beta-gal luminescence, 24 h;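 active = inhibition of 50% or more; inactive = inhibition below 50%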
tim10-1 inh: growth inhibitors of tim10-1 mutant yeast. S. cerevisiae tim10-1 ts strain growth, BacTiter-Glo, 24 h. inhibition, % at 20 µM. actives 2.2% (n = 330,000). AID 463190;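 active = inhibition of at least 40%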;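 note: mutant grown at 25 °C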
NALP1 yeast inh: NALP1 inhibition | actives 0.61% (n = 280,000) | inhibition, % at 10 µM | S. cerevisiae NALP1/ASC/caspase-1 growth, X-gal OD620, 72 h; in the data active = inhibition mostly above about 24%, no sharp cut-off; inactive = mostly below about 32%
TIM10 inh: TIM10 yeast growth inhibition | S. cerevisiae TIM10 strain growth, BacTiter-Glo luminescence, 24 h | inhibition, % at 10 µM | actives 1.4% (n = 330,000);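 active = inhibition of 40% or more at the single tested concentration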;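 note: wild-type TIM10 isogenic control strain grown at permissive 25 °C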
tim23-1 inh: growth inhibitors of tim23-1 mutant yeast | S. cerevisiae tim23-1 growth, BacTiter-Glo luminescence, 24 h | actives 1.3% (n = 330,000) | inhibition, % at 20 µM | AID 463212;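 active = growth inhibition of the mutant yeast at or above 50%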;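 note: temperature-sensitive mutant grown at 25 °C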
tim10-1 confirm: confirmation of tim10-1 mutant yeast growth inhibitors | actives 56% (n = 7,400) | AID 463213 | inhibition, % at 20 µM | shares compounds with tim10-1 inh | S. cerevisiae tim10-1 ts strain growth, BacTiter-Glo, 24 h;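 active = inhibition of yeast growth at or above a set limit in either of two repeat tests at 20 µM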;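 note: tim10-1 mutant grown at permissive 25 °C to find synthetic lethal compounds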
TIM10 conf: TIM10 yeast growth inhibition, confirmed | shares compounds with TIM10 inh | S. cerevisiae tim10 strain growth, BacTiter-Glo luminescence, 24 h | inhibition, % at 10 µM | actives 63% (n = 4,600);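 active = inhibition of yeast growth at or above a set limit in either of two replicates at 10 µM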; note: this counterscreen used the strain with wild-type TIM10
tim23-1 conf: tim23-1 yeast growth inhibition, confirmed; shares compounds with tim23-1 inh; S. cerevisiae tim23-1 growth, BacTiter-Glo luminescence, 24 h; inhibition, % at 20 µM; actives 83% (n = 4,400);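 active = inhibition above about 39% in either of two replicate wells at 20 µM, limit read from the data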;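 note: temperature-sensitive tim23-1 mutant grown at 25 °C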
Each line names hits and unclear results; the compound was inactive in the other large screens (follow-up assays come after a bar, where shown). An excerpt weighted towards active compounds, which were near 4% of everything screened.

O=C1/C(=C\c2ccncc2)N2CCC1CC2	none
CCOC(=O)C(O)(c1ccc(N(CC)C(=O)COc2ccccc2)cc1)C(F)(F)F (stereo not drawn)	none
O=C1Nc2ccccc2C1Cc1nc2ccccc2c(=O)n1-c1ccccc1 (stereo not drawn)	none (no result: NALP1 yeast inh)
Nc1c(C(=O)NC2CCCC2)c2nc3ccccc3nc2n1CC1CCCO1 (stereo not drawn)	tim10-1 inh 56 | tim10-1 confirm inactive
Cc1nc2cc(-c3ccccc3)nn2c(C)c1CCC(=O)N1CCC2(CC1)OCCO2	none
C=C(C)C(Cc1c(OC)ccc(C(=O)/C=C/c2ccc(O)cc2)c1O)OO (stereo not drawn)	tim10-1 inh 44, TIM10 inh 46, tim23-1 inh 75 (no result: NALP1 yeast inh) | tim10-1 confirm 65 | TIM10 conf 69 | tim23-1 conf 76
COCCNC(=O)CN1C(=O)C(C)N=C(c2ccccc2)c2cc(Cl)ccc21 (stereo not drawn)	tim10-1 inh 41 | tim10-1 confirm inactive
COc1ccc(O)c(CN2CCCC(C(=O)c3ccccc3SC)C2)c1 (stereo not drawn)	none
CN1C(=O)C(Cc2nc3ccccc3c(=O)n2-c2ccccc2)c2ccccc21 (stereo not drawn)	tim10-1 inh 43, TIM10 inh 52 | tim10-1 confirm 37 | TIM10 conf 39
CC(C(=O)O)N(C(=O)c1ccccc1)c1ccc(F)c(Cl)c1 (stereo not drawn)	none
Nc1c(C(=O)NCC2CCCO2)c2nc3ccccc3nc2n1Cc1ccco1 (stereo not drawn)	none
C=C1C(=O)O[C@@H]2C[C@@H](C)[C@@H]3C=CC(=O)[C@@]3(C)[C@@H](OC(=O)CC(=O)O[C@H]3[C@@H]4C(=C)C(=O)O[C@@H]4C[C@@H](C)[C@@H]4C=CC(=O)[C@]43C)[C@H]12	none
O=C1NC(=O)C(=Cc2ccc(-c3ccc(S(=O)(=O)N4CCOCC4)cc3)o2)C(=O)N1	none
O=C1NC(=O)C(=Cc2ccc(-c3ccc(Cl)cc3)o2)C(=O)N1	tim10-1 inh 45, tim23-1 inh 54 | tim10-1 confirm inactive | tim23-1 conf 55
COC(=O)CC1(CC(=O)OC)C(=O)N(c2ccccc2)C(=O)N(c2ccccc2)C1=O	none
COCCNC(=O)c1c(N)n(CCC(C)C)c2nc3ccccc3nc12	tim10-1 inh 48, TIM10 inh 42 | tim10-1 confirm inactive | TIM10 conf inactive
Clc1ccc(C(c2ccc(Cl)cc2)n2cc[n+](CC(OCc3ccc(Cl)cc3Cl)c3ccc(Cl)cc3Cl)c2)cc1 (stereo not drawn)	tim10-1 inh 93, TIM10 inh 85, tim23-1 inh 88 (no result: NALP1 yeast inh) | tim10-1 confirm 90 | TIM10 conf inactive | tim23-1 conf 77
COC(=O)C(O)(c1ccc(NC(=S)NC(=O)c2ccccc2)cc1)C(F)(F)F (stereo not drawn)	tim10-1 inh 41, TIM10 inh 46 | tim10-1 confirm inactive | TIM10 conf 33
O=C1Nc2cc(C(=O)N3CCC4(CC3)OCCO4)ccc2NC1CSCc1cccc(F)c1 (stereo not drawn)	none
CCCCNC(=O)c1c(N)n(CCCOC)c2nc3ccccc3nc12	none
Cc1cc([N+](=O)[O-])c2ccccc2[n+]1[O-]	tim10-1 inh 68, TIM10 inh 87, tim23-1 inh 79 (no result: NALP1 yeast inh) | tim10-1 confirm 61 | TIM10 conf 87 | tim23-1 conf 64
O=C1C(=O)c2cccc3cccc1c23	none
CC1C(C)N1CC(O)Cn1ccnc1[N+](=O)[O-] (stereo not drawn)	none
CC(C)(CN)CC(=O)O	none
C=C1C(=O)O[C@H]2C[C@@H](C)[C@@H]3C=CC(=O)[C@@]3(C)C[C@H]12	tim10-1 inh 48, TIM10 inh 46 | tim10-1 confirm 47 | TIM10 conf 51
CCOC(=O)C(O)(c1ccc(N(C)C(=O)c2ccc(Cl)c(Cl)c2)cc1)C(F)(F)F (stereo not drawn)	none
CN(C)c1ccc(C(=O)c2ccc(N(C)C)cc2)cc1	tim10-1 inh 40, TIM10 inh 48 | tim10-1 confirm inactive | TIM10 conf inactive
CC(C)=CCc1c(O)cc2c(c1O)C(=O)CC(c1ccc(O)cc1)O2 (stereo not drawn)	tim10-1 inh 54, TIM10 inh 46, tim23-1 inh 60 | tim10-1 confirm 35 | TIM10 conf 57 | tim23-1 conf 59
CC(=O)N1N=C2C3CCN(CC3)C2C1c1ccc(Br)cc1 (stereo not drawn)	none (no result: NALP1 yeast inh)
CN1c2ccc([N+](=O)[O-])cc2CC2(C(=O)NC(=O)N(c3ccc(Br)cc3)C2=O)C1c1ccccc1 (stereo not drawn)	none
COc1ccc(OC)c(N2C(=O)NC(=O)/C(=C/c3ccc([N+](=O)[O-])s3)C2=O)c1	tim10-1 inh 72, TIM10 inh 89 | tim10-1 confirm 70 | TIM10 conf 35
CN1CC(C(=O)c2cccc(C(F)(F)F)c2)C(c2ccc(Cl)cc2)C1 (stereo not drawn)	tim10-1 inh 41 | tim10-1 confirm inactive
Cc1nc2c(-c3ccc(F)cc3)c(C)nn2c(C)c1CCC(=O)N1CCC2(CC1)OCCO2	tim10-1 inh 40 | tim10-1 confirm inactive
Cc1ccc(O)c(C)c1	none (no result: NALP1 yeast inh)
COCCCn1c(-c2ccc(OC)cc2)cc(C(=O)NC2CCCCCCC2)c1C	tim10-1 inh 54, TIM10 inh 41 | tim10-1 confirm 42 | TIM10 conf inactive
Nc1ccccc1C(=O)OCc1ccc([N+](=O)[O-])cc1	none
Cc1nc2c(=O)n(C)c(=O)nc-2n(C)n1	tim10-1 inh 42, tim23-1 inh 54 | tim10-1 confirm inactive | tim23-1 conf 63
CCOC(=O)C(O)(c1ccc(NC(=O)c2ccc(Cl)c(Cl)c2)cc1)C(F)(F)F (stereo not drawn)	tim10-1 inh 43, tim23-1 inh 57 | tim10-1 confirm 34 | tim23-1 conf 50
O=C1/C(=C\c2ccc(Cl)c(Cl)c2)N2CCC1CC2	tim10-1 inh 42, tim23-1 inh 52 | tim10-1 confirm inactive | tim23-1 conf inactive
O=C1C(=O)c2ccccc2-c2ccccc21	tim10-1 inh 85, TIM10 inh 92, tim23-1 inh 77 | tim10-1 confirm 85 | TIM10 conf 98 | tim23-1 conf 77
CCC1(C(=O)c2ccc(C)cc2)C2c3ccccc3OC(=O)C21C(=O)O (stereo not drawn)	none
c1ccc(CCNCc2cccs2)cc1	none
